Measurements published in PubChem BioAssay (Tox21).
Values without a mark were called inactive. Records with an inconclusive call do not appear. A call without a number means that no potency is given here. The source made the active and inactive calls. Unless noted, calls come from the whole dose curve; as a rule, active = well fitted curve in the direction sought with a large enough effect in the repeat runs; inconclusive = weak or mixed curves; inactive = no such curve, though single readings can be large; an effect the other way counts as inactive or inconclusive.

Tests used:
[1] = qHTS assay to identify small molecule antagonists of the constitutive androstane receptor (CAR) signaling pathway - cell viability counter screen (AID 1224837); note: nearly all actives have a fitted effect of over 45% in size
Summary of the method: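 Cells are seeded, rested 4 hr at 37 C/5% CO2, dosed with compound (15-point series) and 50 nM CITCO, incubated a further 23 hr, and then CellTiter-Fluor reagent is added before fluorescence is read. The line is HepG2 with stable hCAR and CYP2B6-2.2kb.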

[2] = target: Nuclear receptor subfamily 1 group I member 3 (Homo sapiens) (UniProt Q14994); assay: qHTS assay to identify small molecule antagonists of the constitutive androstane receptor (CAR) signaling pathway (AID 1224838);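 note: HepG2 cells stably expressing hCAR with CYP2B6 luciferase reporter stimulated by CITCO; nearly all actives have a fitted effect of over 40% in size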; note: potency is the fitted concentration of half-maximal effect
Summary of the method: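 Luminescence from a CYP2B6-2.2kb promoter reporter in hCAR-expressing HepG2 cells reflects CAR signaling. Cells received compounds at 15 concentrations and 50 nM CITCO (final), then incubated 24 h at 37 C/5% CO2.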

[3] = target: Nuclear receptor subfamily 1 group I member 3 (Homo sapiens) (UniProt Q14994); assay: qHTS assay to identify small molecule agonists of the constitutive androstane receptor (CAR) signaling pathway (AID 1224839); note: nearly all actives have a fitted effect of over 15% in size; note: potency is the fitted concentration of half-maximal effect
Summary of the method: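 A 15-concentration quantitative screen uses HepG2 cells co-transfected stably with human CAR and CYP2B6-2.2kb reporter. Treatment lasts 24 h with 0.75 uM PK11195 final present; ONE-Glo luminescence is the signal.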

[4] = qHTS assay to identify small molecule antagonists of the estrogen related receptor signaling pathway with the pleiotropic PPARgamma coactivator (PGC) from Tox21 10K library - cell viability counter screen (AID 1224840; active = well fitted cell-killing curve with a large enough effect in the repeat runs, not every such curve was filed as active; note: nearly all actives have a fitted effect of over 40% in size)
Summary of the method: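 Cell viability is measured by CellTiter-Fluor fluorescence in PGC/ERR cells that receive compounds after a 6-hour attachment period and are then incubated 17.5 hours at 37 C.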

[5] = target: Thyrotropin receptor (Homo sapiens) (UniProt P16473); assay: qHTS assay to identify small molecule agonists of the thyroid stimulating hormone receptor (TSHR) signaling pathway (AID 1224843; calls by dose curve; note: nearly all actives have a fitted effect of over 45% in size)
Summary of the method: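 A cell-based cAMP HTRF format was run in TSHR-transfected HEK293 cells, 800 per well. Treatment: 30 min, room temperature. Detection: 1 h with labelled cAMP and anti-cAMP cryptate. Concentration-response over 15 points, three replicates.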

[6] = qHTS assay to identify small molecule agonists of H2AX (AID 1224845; active = well fitted activation curve with a large enough effect in the signal ratio in the repeat runs, not every such curve was filed as active; the % refers to the signal ratio; note: potency is the fitted concentration of half-maximal effect)
Summary of the method: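 Phospho-H2AX Ser139 measured by HTRF (ex 320 nm; em 665 and 620 nm) after 24 hr antibody incubation. Compounds, 15 concentrations, 0.76% DMSO, were applied to CHO-K1 cells for 3hr at 37C before lysis.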

[7] = qHTS assay to identify small molecule agonists of the hypoxia (HIF-1) signaling pathway (AID 1224846; active = well fitted activation curve with a large enough effect in the signal ratio in the repeat runs, not every such curve was filed as active; the % refers to the signal ratio)
Summary of the method: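 Agonist mode reporter screen. ME-180 cells stably expressing bla under HRE control received test compounds in DMSO for 17 hrs (37C, 5% CO2), and beta-lactamase activity was then detected with the CCF4-AM FRET substrate.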

[8] = qHTS RealTime-Glo MT Cell Viability Assay in HEK293 cells - 32 hour (AID 1224868); note: nearly all actives have a fitted effect of over 50% in size; note: potency is the fitted concentration of half-maximal effect
Summary of the method: (§1)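 Tox21 10K qHTS, HEK293, 600 cells/well, RealTime-Glo reagent co-dispensed with cells; 5 h preincubation, compound by pintool, 37 C, luminescence at 0–40 h.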

[9] = A CellTox Green Cytotoxicity Assay to monitor cytotoxicity in HEK293 cells - 0 hour (AID 1224869); note: nearly all actives have a fitted effect of over 50% in size
Summary of the method: (§2)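 Dead-cell fluorescence measured kinetically: asymmetric cyanine dye, HEK293, 600 cells/well, 5 h settle, 23 nL cpd/DMSO, 37 C, reads 0–40 h every 8 h.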

[10] = qHTS RealTime-Glo MT Cell Viability Assay in HepG2 cells - 40 hour (AID 1224870); note: nearly all actives have a fitted effect of over 50% in size; note: potency is the fitted concentration of half-maximal effect
Summary of the method: (§3)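 Real-time viability: cells seeded at 600 per well together with NanoLuc and cell-permeant prosubstrate, compounds added after 5 h incubation. Luminescence tracked at 0, 8, 16, 24, 32 and 40 h of exposure.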

[11] = A CellTox Green Cytotoxicity Assay to monitor cytotoxicity in HEK293 cells - 40 hour (AID 1224871); note: nearly all actives have a fitted effect of over 45% in size; note: potency is the fitted concentration of half-maximal effect
Summary of the method: as §2

[12] = qHTS RealTime-Glo MT Cell Viability Assay in HEK293 cells - 16 hour (AID 1224872); note: top concentration of the series differs between compounds; nearly all actives have a fitted effect of over 50% in size
Summary of the method: as §1

[13] = qHTS RealTime-Glo MT Cell Viability Assay in HepG2 cells - 8 hour (AID 1224873); note: nearly all actives have a fitted effect of over 55% in size
Summary of the method: as §3

[14] = qHTS assay to identify small molecule agonists of the hypoxia (HIF-1) signaling pathway - cell viability counter screen (AID 1224844; calls by dose curve; note: nearly all actives have a fitted effect of over 50% in size; note: potency is the fitted concentration of half-maximal effect)
Summary of the method: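 Viability counter screen: HRE-bla ME-180 cells plated 5 hrs before compound addition, treated 17 hrs at 37C and 5% CO2, then CellTiter-Glo added after the FRET reporter read; luminescence after 30 min.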

[15] = qHTS RealTime-Glo MT Cell Viability Assay in HepG2 cells - 24 hour (AID 1224867); note: nearly all actives have a fitted effect of over 50% in size
Summary of the method: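 Cells + NanoLuc/prosubstrate dispensed (600 cells/well) → 5 h at 37 C/5% CO2 → compounds in DMSO transferred → 40 h incubation at 37 C, luminescence read at 0, 8, 16, 24, 32, 40 h.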

[16] = qHTS assay to identify small molecule agonists of H2AX - cell viability counter screen (AID 1224847; calls by dose curve; note: top concentration of the series differs between compounds; nearly all actives have a fitted effect of over 30% in size)
Summary of the method: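 We seed wild-type CHO-K1 cells overnight, treat them for 3 hr at 37C with compounds in 15-concentration series, and quantify remaining viability by CellTiter-Glo luminescence.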

[17] = qHTS assay to identify small molecule antagonists of the estrogen related receptor signaling pathway with the pleiotropic PPARgamma coactivator (PGC) from Tox21 10K library (AID 1224841; call rule not given here)
Summary of the method: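 Cells stably carrying the PGC/ERR reporter, seeded at 2,000 per well, received pin-transferred compounds 6 h post-plating. Exposure lasted 18 h at 37 C. Signal: One-Glo luminescence.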

[18] = qHTS assay to identify small molecule agonists of the estrogen related receptor signaling pathway with the pleiotropic PPARgamma coactivator (PGC) from Tox21 10K library (AID 1224842); note: nearly all actives have a fitted effect of over 15% in size
Summary of the method: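 Luminescence from One-Glo (30 min, room temperature) measured after PGC/ERR cells had 18 h at 37 C with pinned compound (23 nL in DMSO). Cells had been seeded at 2,000 per well and pre-incubated 6 h.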

[19] = qHTS assay to identify small molecule agonists of the estrogen related receptor (ERR) signaling pathway from Tox21 library (AID 1224849; calls by dose curve; note: nearly all actives have a fitted effect of over 15% in size); settings: ERR reporter cell line, ONE-Glo luciferase, 18 h; at 92.4 µM (top of the series) unless noted
Summary of the method: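 Quantitative HTS in agonist format: NTP ERR cell line, compounds transferred in DMSO after 6 h plating, 18 h incubation at 37 C, ONE-Glo luminescence endpoint.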

Thyrotropin receptor (Homo sapiens), sequence (P16473 whole entry, looked up): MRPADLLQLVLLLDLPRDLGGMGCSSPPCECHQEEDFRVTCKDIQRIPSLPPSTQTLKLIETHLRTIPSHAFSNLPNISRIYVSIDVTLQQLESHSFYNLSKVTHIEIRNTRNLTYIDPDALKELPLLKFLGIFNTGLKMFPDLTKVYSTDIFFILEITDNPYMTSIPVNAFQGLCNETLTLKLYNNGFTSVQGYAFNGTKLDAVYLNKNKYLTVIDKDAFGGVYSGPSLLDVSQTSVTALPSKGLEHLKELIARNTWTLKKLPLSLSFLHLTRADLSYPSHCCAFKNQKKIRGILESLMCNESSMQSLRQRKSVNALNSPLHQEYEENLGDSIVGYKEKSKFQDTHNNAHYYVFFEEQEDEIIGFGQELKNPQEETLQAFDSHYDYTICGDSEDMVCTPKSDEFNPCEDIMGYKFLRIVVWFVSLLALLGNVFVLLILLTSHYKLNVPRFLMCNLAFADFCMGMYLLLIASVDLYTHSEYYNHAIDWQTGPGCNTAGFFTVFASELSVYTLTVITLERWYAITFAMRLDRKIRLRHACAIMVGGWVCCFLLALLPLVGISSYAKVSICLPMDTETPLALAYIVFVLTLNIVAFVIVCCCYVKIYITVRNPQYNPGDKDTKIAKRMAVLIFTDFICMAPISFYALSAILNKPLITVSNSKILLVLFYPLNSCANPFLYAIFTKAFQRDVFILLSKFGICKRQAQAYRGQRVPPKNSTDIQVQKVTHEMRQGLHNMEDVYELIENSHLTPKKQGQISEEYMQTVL
Nuclear receptor subfamily 1 group I member 3 (Homo sapiens), sequence (Q14994 whole entry, looked up): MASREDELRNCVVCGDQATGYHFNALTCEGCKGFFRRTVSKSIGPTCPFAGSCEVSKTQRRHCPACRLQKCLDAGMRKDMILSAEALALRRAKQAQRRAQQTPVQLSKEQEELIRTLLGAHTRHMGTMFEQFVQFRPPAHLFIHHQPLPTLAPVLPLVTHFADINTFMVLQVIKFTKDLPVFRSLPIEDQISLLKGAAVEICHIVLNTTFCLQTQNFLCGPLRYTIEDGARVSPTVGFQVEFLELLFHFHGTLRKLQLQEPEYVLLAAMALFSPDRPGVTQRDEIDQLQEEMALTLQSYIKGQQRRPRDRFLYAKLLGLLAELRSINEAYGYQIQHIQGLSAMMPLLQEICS

| SMILES | Potency [1] | Potency [2] | Potency [3] | Potency [4] | Potency [5] | Potency [6] | outcome [7] | Potency [8] | Potency [9] | Potency [10] | Potency [11] | Potency [12] | Potency [13] | Potency [14] | Potency [15] | Potency [16] | Potency [17] | Potency [18] | activity change, positive = activation [19] |
| --- | --- | --- | --- | --- | --- | --- | --- | --- | --- | --- | --- | --- | --- | --- | --- | --- | --- | --- | --- |
| CC[C@H](C)[C@@H](C(=O)O)n1sc2ccccc2c1=O | inactive | inactive | inactive | inactive | inactive | inactive | inactive | inactive | inactive | 30.9 µM (active) | inactive | inactive | inactive | – | – | – | – | – | – |
| Oc1ccc(Sc2ccc(O)cc2)cc1 | inactive | inactive | 57.2 µM (active) | inactive | – | 83.9 µM (active) | inactive | 20.5 µM (active) | inactive | inactive | inactive | – | inactive | inactive | inactive | – | – | – | – |
| CCCCC(CC)(CO)CO | inactive | inactive | inactive | inactive | – | inactive | inactive | inactive | inactive | inactive | inactive | inactive | inactive | inactive | inactive | – | – | – | – |
| ClC(Cl)(Cl)c1ccc(C(Cl)(Cl)Cl)cc1 | inactive | inactive | inactive | inactive | inactive | – | inactive | inactive | inactive | inactive | – | inactive | inactive | inactive | inactive | – | – | – | – |
| CCOc1cc(OCC)c(C(=O)CCC(=O)O)cc1OCC | inactive | inactive | inactive | inactive | – | inactive | inactive | inactive | inactive | inactive | inactive | inactive | inactive | inactive | inactive | – | – | – | – |
| CC(=O)O[C@H]1C[C@@H]2CC[C@@H]3[C@H](CC[C@@]4(C)[C@H]3C[C@H]([N+]3(C)CCCCC3)[C@@H]4OC(C)=O)[C@@]2(C)C[C@@H]1N1CCCCC1 | inactive | inactive | inactive | inactive | inactive | – | inactive | inactive | inactive | inactive | inactive | inactive | inactive | inactive | inactive | – | – | – | – |
| CCOC(=S)SSC(=S)OCC | inactive | inactive | inactive | inactive | – | inactive | inactive | inactive | inactive | inactive | inactive | inactive | inactive | inactive | inactive | inactive | – | – | – |
| NCCCOCCOCCOCCCN | inactive | inactive | inactive | inactive | inactive | – | – | inactive | inactive | inactive | inactive | inactive | inactive | 15.5 µM (active) | inactive | inactive | – | – | – |
| Cn1c(N)nc2nc[nH]c2c1=O | inactive | 48 µM (active) | inactive | inactive | inactive | – | inactive | – | inactive | inactive | inactive | – | inactive | inactive | inactive | – | – | – | – |
| COC(Cc1ccccc1)OC | inactive | inactive | inactive | – | inactive | inactive | inactive | inactive | inactive | inactive | inactive | inactive | inactive | inactive | inactive | inactive | – | – | – |
| CC(C)CCCC(C)CCO (stereo not drawn) | inactive | inactive | inactive | inactive | – | inactive | inactive | inactive | inactive | inactive | inactive | inactive | inactive | inactive | inactive | inactive | – | – | – |
| COc1ccc(OC)c(OC)c1 | inactive | inactive | inactive | inactive | – | inactive | inactive | – | inactive | inactive | inactive | inactive | inactive | inactive | inactive | inactive | – | – | – |
| c1ccc(OCc2ccc(CCCN3CCOCC3)cc2)cc1 | inactive | inactive | 29.8 µM (active) | – | inactive | inactive | inactive | 19 µM (active) | inactive | inactive | inactive | – | inactive | inactive | inactive | inactive | inactive | inactive | -24.5% [at 42.5 µM] |
| CCCCCCOC(=O)CCC | inactive | inactive | inactive | – | inactive | inactive | inactive | inactive | inactive | inactive | inactive | inactive | inactive | – | inactive | – | – | – | – |
| CC(Cc1cccc(C(F)(F)F)c1)NCCOC(=O)c1ccccc1 (stereo not drawn) | inactive | inactive | inactive | – | inactive | inactive | inactive | – | inactive | inactive | 21.3 µM (active) | – | inactive | inactive | inactive | – | – | – | – |
| NCCCN(CCO)CCO | inactive | inactive | inactive | – | inactive | inactive | inactive | inactive | inactive | inactive | inactive | inactive | inactive | inactive | inactive | inactive | – | – | – |
